Results as given in ChEMBL document CHEMBL1961873, “Compounds: GSK PKIS; Assays: Nanosyn kinase panel” (2012).
Several values for one entry are separate records, joined by “and”; a condition that tells them apart may be missing. Identical values can stand only once.

How the values were obtained:
[1] = target: Leukocyte tyrosine kinase receptor (Homo sapiens) (UniProt P29376); conditions: at 1 µM;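 further: each value is the mean inhibition of LTK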
[2] = target: Tyrosine-protein kinase Lyn (Homo sapiens) (UniProt P07948); conditions: at 0.1 µM
[3] = target: Tyrosine-protein kinase Lyn (Homo sapiens) (UniProt P07948); conditions: at 1 µM
[4] = target: Tyrosine-protein kinase Lyn (Homo sapiens) (UniProt P07948); conditions: at 0.1 µM; remark: listed apart in the source
[5] = target: Tyrosine-protein kinase Lyn (Homo sapiens) (UniProt P07948); conditions: at 1 µM; remark: listed apart in the source
[6] = target: T1, Tyrosine-protein kinase Mer (Homo sapiens) (UniProt Q12866); conditions: at 0.1 µM
T1 sequence (whole entry): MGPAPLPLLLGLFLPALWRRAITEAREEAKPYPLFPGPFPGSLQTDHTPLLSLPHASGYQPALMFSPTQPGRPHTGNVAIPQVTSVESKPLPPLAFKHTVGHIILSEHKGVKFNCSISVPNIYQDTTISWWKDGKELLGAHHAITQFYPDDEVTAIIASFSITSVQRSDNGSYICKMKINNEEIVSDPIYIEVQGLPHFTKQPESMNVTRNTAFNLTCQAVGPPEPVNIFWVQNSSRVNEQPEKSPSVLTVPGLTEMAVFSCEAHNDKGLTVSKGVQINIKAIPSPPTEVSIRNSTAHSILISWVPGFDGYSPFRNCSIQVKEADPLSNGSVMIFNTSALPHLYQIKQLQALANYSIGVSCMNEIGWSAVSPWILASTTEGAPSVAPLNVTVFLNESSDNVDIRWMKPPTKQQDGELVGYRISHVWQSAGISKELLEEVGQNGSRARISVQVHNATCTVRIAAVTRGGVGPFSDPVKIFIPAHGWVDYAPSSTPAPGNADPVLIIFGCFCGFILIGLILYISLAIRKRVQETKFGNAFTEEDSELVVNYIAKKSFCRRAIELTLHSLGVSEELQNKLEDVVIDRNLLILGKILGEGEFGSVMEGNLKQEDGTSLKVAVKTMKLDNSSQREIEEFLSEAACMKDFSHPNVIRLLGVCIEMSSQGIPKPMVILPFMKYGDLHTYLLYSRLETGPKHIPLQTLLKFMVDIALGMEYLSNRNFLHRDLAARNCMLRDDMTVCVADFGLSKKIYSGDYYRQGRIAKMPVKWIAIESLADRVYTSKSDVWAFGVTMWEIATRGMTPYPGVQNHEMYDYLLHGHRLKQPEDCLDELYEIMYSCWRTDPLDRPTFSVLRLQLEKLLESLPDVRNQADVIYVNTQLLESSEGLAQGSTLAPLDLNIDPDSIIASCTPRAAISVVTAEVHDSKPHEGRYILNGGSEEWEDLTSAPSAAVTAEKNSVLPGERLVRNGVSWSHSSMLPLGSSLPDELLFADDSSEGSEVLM

[7] = target: T1, Tyrosine-protein kinase Mer (Homo sapiens); conditions: at 1 µM
[8] = target: Hepatocyte growth factor receptor (Homo sapiens) (UniProt P08581); conditions: at 0.1 µM
[9] = target: Hepatocyte growth factor receptor (Homo sapiens) (UniProt P08581); conditions: at 1 µM
[10] = target: T2, Muscle, skeletal receptor tyrosine-protein kinase (Homo sapiens) (UniProt O15146); conditions: at 0.1 µM;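 further: values are mean inhibition of MuSK from the GSK PKIS kinase screening panel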
T2 sequence (whole entry): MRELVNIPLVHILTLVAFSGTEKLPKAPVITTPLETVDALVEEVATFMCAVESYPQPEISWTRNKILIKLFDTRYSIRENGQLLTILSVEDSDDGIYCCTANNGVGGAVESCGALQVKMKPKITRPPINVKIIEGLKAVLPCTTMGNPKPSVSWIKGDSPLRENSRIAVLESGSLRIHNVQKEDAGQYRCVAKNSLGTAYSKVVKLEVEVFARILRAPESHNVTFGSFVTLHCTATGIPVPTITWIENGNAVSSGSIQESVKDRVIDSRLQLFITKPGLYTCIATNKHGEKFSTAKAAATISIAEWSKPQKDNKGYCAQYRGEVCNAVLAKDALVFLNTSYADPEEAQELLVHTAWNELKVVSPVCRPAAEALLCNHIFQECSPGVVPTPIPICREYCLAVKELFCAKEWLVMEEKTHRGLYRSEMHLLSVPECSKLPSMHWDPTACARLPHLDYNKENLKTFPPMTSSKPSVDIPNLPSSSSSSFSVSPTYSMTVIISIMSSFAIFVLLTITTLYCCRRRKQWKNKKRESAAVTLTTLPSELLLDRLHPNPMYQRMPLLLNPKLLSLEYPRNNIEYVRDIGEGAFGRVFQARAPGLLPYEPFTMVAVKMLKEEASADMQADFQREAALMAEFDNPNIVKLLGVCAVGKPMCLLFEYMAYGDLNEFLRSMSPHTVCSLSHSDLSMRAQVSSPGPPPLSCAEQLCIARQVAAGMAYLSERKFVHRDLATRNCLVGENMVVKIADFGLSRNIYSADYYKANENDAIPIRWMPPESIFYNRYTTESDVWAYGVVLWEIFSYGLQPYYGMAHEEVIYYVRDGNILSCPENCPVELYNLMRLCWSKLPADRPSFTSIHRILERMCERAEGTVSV

Tyrosine-protein kinase Lyn (Homo sapiens), sequence (P07948 2-512 limits assumed): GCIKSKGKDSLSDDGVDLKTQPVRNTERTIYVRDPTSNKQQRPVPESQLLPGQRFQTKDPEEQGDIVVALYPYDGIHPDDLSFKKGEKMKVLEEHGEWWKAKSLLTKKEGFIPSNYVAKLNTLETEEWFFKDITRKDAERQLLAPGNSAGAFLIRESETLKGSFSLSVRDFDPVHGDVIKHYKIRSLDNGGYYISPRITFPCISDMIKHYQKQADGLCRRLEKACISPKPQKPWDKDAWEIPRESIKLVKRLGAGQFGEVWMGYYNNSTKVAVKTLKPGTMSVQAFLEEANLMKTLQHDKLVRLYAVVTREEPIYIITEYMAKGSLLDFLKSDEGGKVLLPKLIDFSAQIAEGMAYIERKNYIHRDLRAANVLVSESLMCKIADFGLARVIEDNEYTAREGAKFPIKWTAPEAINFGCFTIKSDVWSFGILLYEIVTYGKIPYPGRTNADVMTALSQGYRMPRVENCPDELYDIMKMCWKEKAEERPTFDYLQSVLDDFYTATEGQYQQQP
Hepatocyte growth factor receptor (Homo sapiens), sequence (P08581 whole entry): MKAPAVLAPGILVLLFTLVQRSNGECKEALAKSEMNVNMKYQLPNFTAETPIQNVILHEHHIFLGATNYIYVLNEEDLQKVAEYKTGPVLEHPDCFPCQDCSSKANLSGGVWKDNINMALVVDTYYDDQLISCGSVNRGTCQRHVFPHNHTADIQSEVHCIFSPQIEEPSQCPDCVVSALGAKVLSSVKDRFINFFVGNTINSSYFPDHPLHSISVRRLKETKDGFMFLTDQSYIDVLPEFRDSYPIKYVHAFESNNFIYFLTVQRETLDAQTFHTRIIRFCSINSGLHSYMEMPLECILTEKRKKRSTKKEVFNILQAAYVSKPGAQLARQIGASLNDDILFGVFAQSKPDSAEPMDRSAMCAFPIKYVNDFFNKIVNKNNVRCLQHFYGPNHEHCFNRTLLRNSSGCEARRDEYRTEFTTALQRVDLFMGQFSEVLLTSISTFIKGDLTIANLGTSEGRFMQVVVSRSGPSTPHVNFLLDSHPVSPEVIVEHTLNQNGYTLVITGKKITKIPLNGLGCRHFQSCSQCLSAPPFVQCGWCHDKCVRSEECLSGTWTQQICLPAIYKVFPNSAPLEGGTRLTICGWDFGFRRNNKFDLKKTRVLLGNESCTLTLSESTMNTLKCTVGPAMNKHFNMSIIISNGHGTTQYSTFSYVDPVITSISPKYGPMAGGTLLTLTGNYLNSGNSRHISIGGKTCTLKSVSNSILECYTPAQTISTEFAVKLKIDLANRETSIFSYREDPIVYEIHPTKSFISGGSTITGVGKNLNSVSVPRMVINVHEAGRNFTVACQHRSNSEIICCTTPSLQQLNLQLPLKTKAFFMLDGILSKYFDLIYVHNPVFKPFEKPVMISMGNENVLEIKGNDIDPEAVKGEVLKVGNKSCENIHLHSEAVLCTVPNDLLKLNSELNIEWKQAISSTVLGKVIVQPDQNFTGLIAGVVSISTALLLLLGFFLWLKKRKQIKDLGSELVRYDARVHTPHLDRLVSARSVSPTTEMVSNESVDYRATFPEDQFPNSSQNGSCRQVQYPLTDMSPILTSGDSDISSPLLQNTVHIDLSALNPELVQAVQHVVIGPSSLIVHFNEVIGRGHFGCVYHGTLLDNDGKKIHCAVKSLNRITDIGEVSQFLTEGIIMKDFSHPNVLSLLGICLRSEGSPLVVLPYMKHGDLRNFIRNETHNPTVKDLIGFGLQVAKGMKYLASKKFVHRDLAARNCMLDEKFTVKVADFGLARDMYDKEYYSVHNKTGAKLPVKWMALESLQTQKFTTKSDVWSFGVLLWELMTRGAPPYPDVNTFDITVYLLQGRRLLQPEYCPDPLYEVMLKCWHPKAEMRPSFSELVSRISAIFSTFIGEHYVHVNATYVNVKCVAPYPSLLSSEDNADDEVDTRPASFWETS
Leukocyte tyrosine kinase receptor (Homo sapiens), sequence (P29376 whole entry): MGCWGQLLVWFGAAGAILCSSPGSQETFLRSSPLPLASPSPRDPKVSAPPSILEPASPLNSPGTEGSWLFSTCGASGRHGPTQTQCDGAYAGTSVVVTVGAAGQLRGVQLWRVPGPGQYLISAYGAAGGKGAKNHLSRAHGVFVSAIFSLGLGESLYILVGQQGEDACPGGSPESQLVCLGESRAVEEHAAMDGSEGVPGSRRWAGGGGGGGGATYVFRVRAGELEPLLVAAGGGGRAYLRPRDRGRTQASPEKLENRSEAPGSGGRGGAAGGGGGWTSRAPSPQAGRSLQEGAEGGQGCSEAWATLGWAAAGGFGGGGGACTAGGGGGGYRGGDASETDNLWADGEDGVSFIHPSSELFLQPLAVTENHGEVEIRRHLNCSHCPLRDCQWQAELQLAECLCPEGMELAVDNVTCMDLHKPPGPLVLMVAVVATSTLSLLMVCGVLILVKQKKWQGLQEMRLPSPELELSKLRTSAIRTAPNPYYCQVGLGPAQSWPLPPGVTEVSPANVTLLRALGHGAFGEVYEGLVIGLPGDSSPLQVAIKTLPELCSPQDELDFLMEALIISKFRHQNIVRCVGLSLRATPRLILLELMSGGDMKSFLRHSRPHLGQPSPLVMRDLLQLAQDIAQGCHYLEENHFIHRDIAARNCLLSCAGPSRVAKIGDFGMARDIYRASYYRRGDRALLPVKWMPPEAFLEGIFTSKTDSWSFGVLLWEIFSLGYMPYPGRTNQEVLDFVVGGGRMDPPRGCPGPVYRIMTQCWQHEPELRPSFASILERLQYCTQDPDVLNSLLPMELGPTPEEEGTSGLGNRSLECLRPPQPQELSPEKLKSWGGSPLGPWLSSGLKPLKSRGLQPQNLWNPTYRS

SMILES	inhibition [1]	inhibition [2]	inhibition [3]	inhibition [4]	inhibition [5]	inhibition [6]	inhibition [7]	inhibition [8]	inhibition [9]	inhibition [10]
c1ccc(-c2n[nH]cc2-c2ccnc(-c3ccc(OCCn4ccnc4)cc3)c2)nc1	2.53%	2.2%	16.3%	0.89%	12.3%	0.8%	2.68%	4.9%	0.98%	0.34%
N#Cc1cccc(Nc2ncc(-c3ccccc3)o2)c1	3.55%	3.97%	10.5%	2.56%	9.05%	0.53%	4.24%	2.46%	5.36%	1.86%
CNC(=O)c1cncc(/C=C/c2ccccc2C)c1	2.98%	7.42%	18.9%	3.73%	14.9%	-0.15%	1.66%	9.7%	5.5%	3.91%
COc1ccc(-c2nn3ncccc3c2-c2ccnc(Nc3ccc(F)c(F)c3)n2)cc1	5.06%	6.17%	21.3%	3.08%	17.7%	1.6%	7.43%	1.87%	8.73%	3.13%
NS(=O)(=O)c1ccc(N/N=C2\C(=O)Nc3cccc(CCc4ccncc4)c32)cc1	1.43%	2.64%	6.56%	2.69%	5.45%	2.62%	3.17%	10.5%	15.4%	12.2%
Cc1cc(O)cc(C)c1/C=C/c1cncc(C(=O)OC(C)(C)C)c1	2.98%	13.7%	57.2%	13.6%	53.4%	1.26%	2.87%	4.92%	5.5%	3.21%
CCn1c(-c2nonc2N)nc2cncc(C(=O)NCCNC)c21	5.16%	5.55%	6.4%	3.01%	4.46%	3.05%	3.22%	1.82%	4.45%	5.69%
Cc1nnc(-c2cccc(-c3ccc(C(=O)NCC4CC4)cc3)c2)o1	4.76%	7.2%	5.98%	3.09%	5.48%	0.22%	0.56%	3.78%	7.87%	2.8%
Nc1ncnc2occ(-c3ccc(NC(=O)Nc4cc(C(F)(F)F)ccc4F)cc3)c12	53.6% and 34%	20.4% and 9.18%	73.7% and 57.2%	17.2% and 6.3%	70.5% and 53.6%	4.87% and 1.22%	34.7% and 21.6%	11% and 2.19%	29.8% and 11%	87.2% and 84.2%
CS(=O)(=O)CCNCc1ccc(-c2ccc3ncnc(Nc4ccc(OCc5ccccc5)cc4)c3c2)o1	4.57%	4.79%	9.83%	4.55%	8.36%	7.16%	43.7%	-0.6%	4.43%	2.69%
CS(=O)(=O)Nc1ccc(-c2cc(-c3ccccc3)cc(C(N)=O)c2N)cc1	2.83%	0.46%	3.24%	-1.81%	0.8%	0.78%	-0.18%	-1.07%	2.34%	1.31%
COc1cccc(-n2ncc3c(N/N=C/c4ccc(C(=O)NCCN(C)C)cc4)ncnc32)c1	4.37%	56.9%	88.1%	51%	86.3%	16.8%	59.3%	12.9%	55.7%	40.4%
COC(=O)Nc1nc2cc(Oc3ccc(NC(=O)Nc4ccccc4)cc3)ccc2[nH]1	4.01%	3.96%	8.66%	2.63%	6.73%	1.34%	2.99%	2.87%	18.7%	3.96%
CN(C)CCNC(=O)Nc1ccc(N(C)c2ccnc(Nc3ccc(CS(C)(=O)=O)cc3)n2)cc1	10.1%	5.57%	9.57%	2.36%	7.59%	0.57%	4.35%	5.93%	25.4%	3.67%
CS(=O)(=O)CCNCc1ccoc1-c1ccc2ncnc(Nc3ccc(OCc4ccccc4)cc3)c2c1	1.37%	2.38%	4.27%	1.69%	4.32%	3.82%	25.2%	3.02%	4.88%	1.36%
COc1cc(N2CCN(C(C)C)CC2)ccc1Nc1nc(Nc2cccc(F)c2C(=O)O)c2cc[nH]c2n1	91.8%	4.91%	8.65%	3.03%	6.2%	1.01%	4.62%	9.65%	1.52%	4.22%

SMILES	inhibition [1]	inhibition [2]	inhibition [3]	inhibition [4]	inhibition [5]	inhibition [6]	inhibition [7]	inhibition [8]	inhibition [9]	inhibition [10]
COc1cccc(Nc2nccc(-c3cnn4ncccc34)n2)c1	18.2%	5.3%	16.9%	3.27%	11.3%	1.29%	12.1%	3.9%	12.1%	2.83%
Cc1c2ccc(N(C)c3ccnc(Nc4cccc(S(N)(=O)=O)c4)n3)cc2nn1C	24.1%	41.3%	83.6%	36.3%	80.7%	17.7%	61.9%	10.6%	28.1%	2.38%
CCOc1ccc2c(-c3ccnc(Nc4cc(OC)cc(C(F)(F)F)c4)n3)cnn2n1	1.37%	2.55%	5.91%	0.62%	4.08%	1.11%	4.18%	4.49%	5.18%	0.02%
CN1CCN(Cc2ccc(-c3cc4ncnc(Nc5ccc(OCc6cccc(F)c6)c(Cl)c5)c4s3)o2)CC1	6.82% and 9.25%	3.27% and 7.55%	9.39% and 15.3%	2.07% and 5.46%	6.51% and 12%	8.38% and 10.3%	48.5% and 49.4%	11.1% and 5.95%	24.3% and 34.3%	0.99% and 4.74%
CNC(=O)c1ncccc1Nc1nc(Nc2cc3c(cc2OC)CCCN3C(=O)CN(C)C)nc2[nH]ccc12	94.4%	3.52%	4.53%	2.33%	3.27%	0.94%	4.5%	6.6%	10.1%	5.51%
CC1=C(C(=O)Nc2ccc3[nH]nc(C)c3c2)C(c2ccc(C(F)(F)F)cc2)CC(=O)N1 (stereo not given)	3.55%	4.49%	6.25%	1.98%	3.89%	2.17%	5.55%	1.4%	17.3%	5.25%
O=C(O[C@H]1CN[C@H](C#Cc2cc3ncnc(Nc4ccc5c(cnn5Cc5ccccc5)c4)c3s2)C1)N1CCOCC1	-0.87%	1.1%	1.11%	1.54%	0.75%	1.33%	9.62%	5.14%	1.77%	0.92%
OCCCNc1nccc(-c2c(-c3ccc(F)cc3)nn3cc(C(F)(F)F)ccc23)n1	-0.25%	3.88%	7.02%	3%	4.51%	0.89%	5.36%	1.57%	5.11%	2.96%
CCS(=O)(=O)c1ccc(OC)c(Nc2ncc(-c3cccc(F)c3)o2)c1	6.89%	32.5%	78.7%	26.3%	75.4%	2.9%	9.7%	6.73%	5.27%	3.58%
NS(=O)(=O)c1ccc(N/N=C2\C(=O)Nc3ccc(C(=O)NCc4ccncc4)cc32)cc1	2.51%	5.87%	17.7%	3.02%	14.7%	1.29%	1.37%	5.14%	13%	9.84%
NS(=O)(=O)c1cccc(N/C=C2\C(=O)Nc3ccccc32)c1	10.6%	5.77%	11.6%	3.69%	8.12%	3.46%	8.24%	4.45%	6.92%	4.44%
CCN1CCC(C(=O)Nc2n[nH]c3nnc(-c4cccc(F)c4F)cc23)CC1	-0.29%	0.08%	-1.05%	1.1%	0.66%	0.64%	2.84%	4.13%	2.58%	1.86%
CN1CCC(C(=O)Nc2n[nH]c3nc(-c4ccc(O)cc4)c(Br)cc23)CC1	50.1% and 45.5%	4.2% and 2.89%	8.89% and 2.99%	2.55% and 3.95%	6.26% and 2.78%	1.28% and 4.74%	4.17% and 6.1%	3.13% and 11.9%	14.2% and 6.92%	2.28% and 1.53%
COc1ccc(Nc2ncc(-c3ccccc3)o2)cc1OC	2.24%	7.52%	37.3%	5.1%	32.9%	-0.52%	5.18%	2.78%	1.69%	2.37%
CN(c1ccc(NC(=O)NCCN2CCOCC2)cc1)c1ccnc(Nc2ccc(CS(C)(=O)=O)cc2)n1	5.29%	4.34%	14.9%	2.19%	13.6%	1.6%	6.28%	3.89%	41.4%	3.78%
